# Most compounds without a hit are left out; they make up all but 2.4% or so of the library.
# HSF1 activator: increases HSF-1 driven luciferase reporter signal; NIH3T3-HGL HSF-1 luciferase reporter, MG132, 8 h; 100% = twice DMSO control signal; activation, % at 9 µM; actives 1.7% (n = 300,000); AID 504408;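 active means mean replicate activation of at least 50% with a set share of replicates each reaching 50%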;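 further: 0% = median of the neutral control wells and 100% = twice that signal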
# TLR9-MyD88 block: blocks human TLR9 binding to MyD88 | Q9NR96+Q99836 | CHO BLA complementation TLR9-MyD88, CCF4 FRET ratio | inhibition, % at 4.98 µM | actives 0.21% (n = 340,000) | AID 504734;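 active means inhibition above the mean over all tested compounds plus 3 SD, cut at about 21% in these data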;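 further: 0% = DMSO only wells and 100% = clavulanate BLA inhibitor control wells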
# TLR4 MyD88 comp: TLR4-MyD88 interaction inhibition in cells; O00206+Q99836; HeLa CL3-4 TLR4/MyD88 BLA complementation, FRET ratio; inhibition, % at 8.4 µM; actives 0.18% (n = 200,000); AID 861; in the data active means inhibition above about 25%;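 further: 0% = vehicle and 100% = reference inhibitor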
# NOD2-RIPK2 inh: inhibitors of human NOD2-RIPK2 interaction | AID 624267 | CHO BLA complementation NOD2-RIPK2, CCF4 ratio | inhibition, % at 4.98 µM | actives 0.38% (n = 360,000); in the data active means inhibition above about 21%;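 further: 0% = vehicle only and 100% = reference blocker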
# Target sequence (O43353 whole entry, looked up): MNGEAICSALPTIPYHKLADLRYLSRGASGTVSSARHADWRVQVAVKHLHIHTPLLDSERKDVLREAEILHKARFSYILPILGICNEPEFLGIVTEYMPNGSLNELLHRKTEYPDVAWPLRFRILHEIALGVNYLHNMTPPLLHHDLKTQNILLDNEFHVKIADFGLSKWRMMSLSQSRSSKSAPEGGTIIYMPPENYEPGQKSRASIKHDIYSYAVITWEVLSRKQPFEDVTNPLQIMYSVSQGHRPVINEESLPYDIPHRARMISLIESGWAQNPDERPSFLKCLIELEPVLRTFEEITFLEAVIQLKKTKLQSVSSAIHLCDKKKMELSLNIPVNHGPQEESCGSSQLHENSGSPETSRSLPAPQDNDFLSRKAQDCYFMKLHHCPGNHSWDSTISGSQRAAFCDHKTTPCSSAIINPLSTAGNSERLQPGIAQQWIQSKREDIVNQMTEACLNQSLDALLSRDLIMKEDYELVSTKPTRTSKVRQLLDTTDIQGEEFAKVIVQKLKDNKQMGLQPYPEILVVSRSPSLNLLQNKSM
# HSF1 inhib: HSF1 inhibition | NIH3T3-HGL HSE-luciferase, MG132-induced, luminescence 8 h; stronger effect = lower value | activity change, negative = inhibition, % at 7.5 µM (by protocol) | actives 0.77% (n = 300,000) | AID 2098;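 active means more than half of replicate wells show activity change below -50%, luminescence cut by over half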;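 further: luciferase reports HSF-1 transcriptional activity via heat shock element; 0% = median of DMSO wells and -100% = zero luminescence signal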
# Starred values were filed as active, the others as inactive; / = no result given.
SMILES,HSF1 activator,TLR9-MyD88 block,TLR4 MyD88 comp,NOD2-RIPK2 inh,HSF1 inhib
CNc1cc(C)c(C#N)c2nc3ccccc3n12,4,-12,/,0,-1
Cc1ccc(O)c(-c2cc(-c3ccccc3F)[nH]n2)c1,157*,5,15,9,135
COc1ccc(NC(=O)c2cc(OC)c(OC)c(OC)c2Br)cc1OC,5,1,0,-3,-2
CCOC(=O)N1CCN(CC(O)COC2CC(C)CC(C)(C)C2)CC1 (centres undefined),-88,4,-2,0,-84*
CNC(=O)C(=O)NCC1OCCCN1S(=O)(=O)c1ccc(F)cc1C (centres undefined),-4,-2,/,9,-4
CC(C)(C)c1ccc(Cn2c(=N)n(CC(O)c3ccco3)c3ccccc32)cc1 (centres undefined),56*,4,6,4,24
COc1ccc(C2=NN(C(N)=S)C(c3ccccc3)C2)cc1 (centres undefined),49,-4,-1,4,23
COC1=CC(=O)c2ccccc2C1=O,/,0,/,4,/
C/C(CC(=O)Nc1ccc2ccccc2c1)=N\NC(=O)c1ccc(O)c(O)c1,55*,2,/,-8,14
COC(=O)c1ccc(C(=O)OC)c(-n2c(=O)c3ccccc3c3ccccc3c2=O)c1,78*,-6,-9,-5,53
CCS(=O)(=O)c1ncc(Cl)c(C(=O)Nc2ccccc2OC)n1,490*,11,/,16,381
S=C(NCc1ccccn1)Nc1ccccc1Cl,63*,5,7,9,36
CN1CCSc2ccc(C(=O)Nc3cc(F)ccc3F)cc21,76*,-2,/,3,53
COc1cc(/C=C/c2ccc(O)cc2)cc(OC)c1,33,-4,/,-5,23
CCOc1cccc(/C=C2\NC(=S)N(c3ccccc3)C2=O)c1O,102*,0,/,10,82
O=C(/C=C\c1ccco1)Nc1ccc(N2CCN(C(=O)c3ccccc3)CC2)cc1,66*,-6,-18,8,38
O=C(NCCOc1ccccc1)C1CCC(=O)N(CCCN2CCCC2=O)C1 (centres undefined),-8,9,/,-11,-12
Cc1nc(C(F)(F)F)ccc1C(=O)N1CCC1(C)C(=O)NS(=O)(=O)c1c(C)noc1C (centres undefined),/,/,/,-3,/
COc1ccc(CCN(C)C(=O)CCNS(=O)(=O)c2ccccc2C(F)(F)F)cc1OC,/,-12,/,5,/
COc1ccc2c(c1OC)C(=O)OC2,8,2,-7,-9,4
COC(=O)C(=Cc1ccc(-c2ccsc2C(=O)OC)o1)C(=O)OC,43,-7,/,9,31
CC(=O)OCC(=O)N1N=C(c2ccc3ccccc3c2)CC1c1ccccc1 (centres undefined),53*,1,-1,-11,27
CCCCOc1ccc(C(=O)Nc2ccc(C)cc2[N+](=O)[O-])cc1,17,-2,7,3,9
Cc1ccc(Cl)cc1NC(=O)c1cc(NC(=O)C2CCCCC2C(=O)O)ccc1N1CCOCC1 (centres undefined),-5,1,/,0,2
O=C(COc1ccccc1Cl)N1CCc2ccccc21,74*,3,/,-2,57
SMILES,HSF1 activator,TLR9-MyD88 block,TLR4 MyD88 comp,NOD2-RIPK2 inh,HSF1 inhib
CC(C)(C)NC(=O)C(c1ccc(F)cc1)N(CCc1ccccc1)C(=O)c1ccn[nH]1 (centres undefined),-2,-2,-12,1,0
Cc1cc(C(=O)c2ccc(C(C)(C)C)cc2)c(NC(=O)CCl)s1,94*,1,0,-2,44
Cc1oc(=O)c(NC(=O)c2ccccc2)cc1C(=O)c1ccccc1,121*,8,1,6,79
Cc1cccc(NC(=O)c2ccc(N3CCCCC3)c([N+](=O)[O-])c2)n1,62*,-7,15,-2,32
Fc1cccc2sc(Nc3nnc(-c4ccccc4)o3)nc12,73*,4,-11,-3,49
CCN(CC(=O)Nc1ccc(NC(C)=O)cc1)C(=O)/C=C/c1ccco1,11,14,/,-2,5
Cc1ccc(C(=O)/C=C/Nc2cccc([N+](=O)[O-])c2)o1,59*,1,-13,1,22
COc1cccc(CNC(=O)CCS(=O)(=O)c2ccc3c(c2)CC(C)N3C(=O)C2CC2)c1 (centres undefined),-6,-4,/,1,1
CC(OC(=O)Cn1cnc2c1c(=O)n(C)c(=O)n2C)C(=O)NC1CCCCC1C (centres undefined),-4,-5,/,1,-4
Cc1ccc2cc(/C=C/C(=O)c3ccco3)c(Cl)nc2c1,119*,/,/,7,68

# High-throughput results from PubChem BioAssay.
